Source: PubChem
Shiga toxin inh – inhibitors of Shiga toxin in Vero cells; Vero cells, Shiga toxin protein synthesis inhibition reporter; inhibition, % at 38.7 µM; actives 9.2% (n = 290,000); AID 2315; in the data active = inhibition mostly above about 28%, no sharp cut-off; inactive = mostly below about 43%
Marburg entry inh – Marburg virus entry inhibition | Marburg virus pseudotyped entry inhibition, cell reporter | Potency, µM (series often up to 37.8 µM), usual class: inhibitors | actives 1.8% (n = 300,000); calls by dose curve; tested in HEK293 cells
Cycloheximide cs – counter-screen for Shiga toxin inhibitors: cycloheximide protein synthesis inhibition; actives 12% (n = 300,000); AID 2314; cell reporter, cycloheximide protein synthesis inhibition counterscreen; max response, %; in the data active = max response mostly above about 13%, no sharp cut-off; inactive = mostly below about 14%; also: read at 38.3 µM for the half of the compounds with a filed dose
LASV entry inh – inhibitors of Lassa virus binding or cell entry. Lassa virus pseudotype entry inhibition, cell reporter. Potency, µM (top dose mostly 37.9 µM), actives largely listed as inhibitors. actives 1.2% (n = 300,000); calls by dose curve; tested in HEK293 cells; also: nearly all actives have a fitted effect of over 50% in size
Each line names hits and unclear results; the compound was inactive in the other large screens; ! = a repeat was not active. Only some compounds are listed: those with a hit (about 12% of all), similar ones and a draw of the others.

Nc1nc(CSC(=S)N2CCCCC2)nc(Nc2ccccc2)n1	Shiga toxin inh 87.1, Marburg entry inh inconclusive, Cycloheximide cs 39.7, LASV entry inh inconclusive
COc1cc(/C=C/c2nc(C#N)c(N3CCCCC3)o2)cc(OC)c1OC	none (no result: Shiga toxin inh, Cycloheximide cs)
NNC(=O)COc1ccccc1[N+](=O)[O-]	Cycloheximide cs 24.5
O=C(CC(Nc1ccccc1Cl)C(=O)O)c1ccccc1 (stereo not given)	Shiga toxin inh 91, Cycloheximide cs 68, LASV entry inh inconclusive
O=C(CSc1nnc(NC(=O)c2c(F)cccc2Cl)s1)Nc1ccccc1F	Cycloheximide cs 8.3
CCOC(=O)CCn1nc(-c2ccc(C)cc2)c2ccccc2c1=O	none
N/C(=N\OC(=O)/C=C/c1ccccc1)c1ccccn1	Marburg entry inh 7.94µM, Cycloheximide cs 20.2
O=[N+]([O-])c1ccc2nc(N3CCCC3)sc2c1	Shiga toxin inh 68, Cycloheximide cs 29 (no result: Marburg entry inh, LASV entry inh)
CC(C)N(CCc1ccncc1)C(=S)Nc1cccc(Cl)c1	Marburg entry inh inconclusive, LASV entry inh inconclusive
O=C(Nc1nccs1)c1ccc(-c2ccccc2Cl)o1	Shiga toxin inh 76, Marburg entry inh inconclusive, Cycloheximide cs 44, LASV entry inh inconclusive
N#C/C(=C\c1ccncc1)c1nc2ccccc2o1	Cycloheximide cs 29.5
CC(C)Cn1nc(NC(=O)c2cccc(Cl)c2)c2cc3ccccc3nc21	Marburg entry inh inconclusive (no result: Shiga toxin inh, Cycloheximide cs)
Cc1cc(OCC(O)CN2CCN(c3ccccn3)CC2)cc(C)c1Cl (stereo not given)	none
O=C(c1cc2c(=O)n3ccccc3nc2s1)N1CCOCC1	Shiga toxin inh 39, Cycloheximide cs 22, LASV entry inh inconclusive
Cc1cc(OCc2ccc(C(=O)NN=C3CCCC3)cc2)ccc1Cl	Shiga toxin inh 84.7, Marburg entry inh inconclusive, Cycloheximide cs 57.5
COc1cccc(/C=N/n2c(COc3ccccc3)n[nH]c2=S)c1	Marburg entry inh inconclusive, LASV entry inh inconclusive
CN1CCc2cc(O)c(O)cc2C1Cc1ccc(O)c(O)c1 (stereo not given)	none (no result: Marburg entry inh, LASV entry inh)
Fc1ccccc1OCCCCCCN1CCCC1	Cycloheximide cs 17
Cc1ccc(NC(=O)C(C)Sc2nc(=O)cc(N)n2-c2cccc(C)c2)cc1 (stereo not given)	none (no result: Shiga toxin inh, Cycloheximide cs)
CCOc1ccc(N(CC(=O)Nc2ccc(OC)cc2)S(C)(=O)=O)cc1	Shiga toxin inh 53, Cycloheximide cs 39
NC1=NC(=O)/C(=C\c2ccco2)S1	Cycloheximide cs 17
Cc1cc(C(=O)OCC(=O)Nc2nc(-c3ccccc3)cs2)c(C)o1	LASV entry inh inconclusive
COc1cc(CC(=O)Nc2sc3c(c2C(N)=O)CCCC3)cc(OC)c1OC	LASV entry inh inconclusive
N/C(=N\OC(=O)Cc1cccc2ccccc12)c1ccccn1	Shiga toxin inh 161.2, Marburg entry inh inconclusive, Cycloheximide cs 49.3
O=C(COC(=O)c1cc2ccccc2oc1=O)Nc1ccc(F)cc1F	Shiga toxin inh 118.0, Cycloheximide cs 51.5 (no result: Marburg entry inh, LASV entry inh)
COc1cc(SC)ccc1C(=O)Nc1nc(C)cc(C)n1	none (no result: Marburg entry inh, LASV entry inh)
O=C(NCc1ccc2c(c1)OCO2)c1cc(-c2ccccc2)on1	none
COc1ccc(-c2csc(Nc3ncccc3C)n2)cc1	Marburg entry inh inconclusive, LASV entry inh inconclusive
COc1cc(NS(=O)(=O)c2ccc([N+](=O)[O-])cc2)c2ncccc2c1	none (no result: Marburg entry inh, LASV entry inh)
COc1ccc(OCc2nc3ccccc3[nH]2)cc1	Shiga toxin inh 152, Marburg entry inh inconclusive, LASV entry inh inconclusive
Cc1ccc2c(cnn2C(=O)CCC(=O)N2CCCCC2C)c1 (stereo not given)	none (no result: Marburg entry inh, LASV entry inh)
N/C(=N\OC(=O)c1cccc([N+](=O)[O-])c1)c1ccccn1	Shiga toxin inh 114.2, Marburg entry inh inconclusive, Cycloheximide cs 36.6
COC(=O)c1ccccc1SC(CC(=O)c1ccccc1)c1ccc(F)cc1 (stereo not given)	Shiga toxin inh 107, Cycloheximide cs 56
O=C(COC(=O)c1ccc2c(c1)OCO2)Nc1nc(-c2ccccc2)cs1	none
CCN(CC)c1ccc(NC(=O)c2cnccn2)cc1S(=O)(=O)Nc1ccc(OC)cc1	Marburg entry inh inconclusive, LASV entry inh inconclusive
C=CCOc1ccc(/C=C(\C#N)C(=O)Nc2ccccn2)cc1OC	none
O=C(N/N=C/c1ccccn1)c1ccccc1	Shiga toxin inh 71, Marburg entry inh inconclusive, Cycloheximide cs 48, LASV entry inh inconclusive
CCOC(=O)c1sc(NC(=S)NC(=O)c2ccc(OC)cc2)nc1C	none
CC(=O)Nc1ccc(NC(=S)NC(=O)C2CC2)cc1	Shiga toxin inh 64, Cycloheximide cs 25
COc1ccc2oc(C(=O)NCC3CCCO3)c(C)c2c1 (stereo not given)	Shiga toxin inh 98.2, Cycloheximide cs 64.9 (no result: Marburg entry inh, LASV entry inh)
COc1cc(SC)ccc1C(=O)Nc1ccc(Cl)cn1	Shiga toxin inh 76.9, Marburg entry inh 1.12µM, Cycloheximide cs 32.7, LASV entry inh inconclusive
Cc1ccccc1-n1c(C)nnc1SCc1cc(=O)oc2ccc3ccccc3c12	none
O=C(Nc1ccc(N2CCOCC2)cc1)NC1CCCCC1	Shiga toxin inh 67.4, Marburg entry inh inconclusive, Cycloheximide cs 17.9, LASV entry inh inconclusive
CN(C(=O)c1ccncc1)c1nnc(-c2ccccn2)s1	Marburg entry inh inconclusive, Cycloheximide cs 34.7
N/C(=N\OC(=O)c1ccco1)c1ccccc1	Shiga toxin inh active, Cycloheximide cs 32.4
O=C(CCC(=O)Nc1ccccc1)NNC(=O)COc1ccccc1	Marburg entry inh inconclusive
O=[N+]([O-])c1ccc(NC(=S)NCCc2ccc(F)cc2)cc1	Marburg entry inh inconclusive, LASV entry inh inconclusive
CCc1ccc(NC(=O)CC2C(=O)N(c3ccc(Cl)cc3)C(=O)N2Cc2ccco2)cc1 (stereo not given)	none (no result: Shiga toxin inh, Marburg entry inh, Cycloheximide cs)
O=[N+]([O-])c1ccc(N2CCCCC2)cc1	Cycloheximide cs 26.8
O=C(CCNC(=O)c1ccc(Br)cc1)Nc1nccs1	Cycloheximide cs 19
COc1cc(SC)ccc1C(=O)Nc1ccc2c(c1)CCC2	Shiga toxin inh 95.8, Marburg entry inh inconclusive, Cycloheximide cs 30.5
COC(=O)Cn1nnc(-c2cccc(OC)c2)n1	Shiga toxin inh 65, Cycloheximide cs 22
CCOC(=O)N(Cc1ccccc1)Cc1ccc(C(=O)N[C@@H](Cc2ccccc2)C(=O)O)cc1	LASV entry inh inconclusive (no result: Shiga toxin inh, Cycloheximide cs)
CC1C/C(=N\NC(=O)c2cccnc2)CC(C)(C)C1 (stereo not given)	Cycloheximide cs 17.7
COc1ccc2cc([S+]([O-])Cc3ncc(C)c(OC)c3C)nc2c1	none (no result: Shiga toxin inh, Cycloheximide cs)
CC1(C)NC(=O)N(CC(=O)OCC(=O)Nc2cccc(S(N)(=O)=O)c2)C1=O	none (no result: Marburg entry inh, LASV entry inh)
O=C(c1ccc(F)cc1)n1nc(-c2ccccc2)nc1NCc1ccc(F)cc1	Marburg entry inh inconclusive (no result: Shiga toxin inh, Cycloheximide cs)
O=[N+]([O-])c1ccc(N2CCN(c3ccc(Cl)nn3)CC2)cc1NC1CC1	Marburg entry inh inconclusive (no result: Shiga toxin inh, Cycloheximide cs)
Cc1ccc(CNC(=O)Cn2c(=O)cc(C(F)(F)F)c3c(C)nn(C)c32)cc1	none (no result: Shiga toxin inh, Marburg entry inh, Cycloheximide cs)
CSc1ccc(-c2nc(CN(C)C3CCOC3)c(C)o2)cc1 (stereo not given)	Shiga toxin inh 42, Marburg entry inh inconclusive, Cycloheximide cs 31
CN(C)c1ccc(C(=S)Nc2ccccc2)cc1	Shiga toxin inh 128.3, Marburg entry inh 14.1µM, Cycloheximide cs 89.1, LASV entry inh inconclusive
O=C(c1ccc2c(c1)CCCC2)N1CCN(c2nc3ccc(F)cc3s2)CC1	none (no result: Shiga toxin inh, Marburg entry inh, Cycloheximide cs)
C=CCCC(=O)N1CCCC(Cc2cccc(Cl)c2)(C(=O)OCC)C1 (stereo not given)	Marburg entry inh inconclusive
Cc1ccc(CSc2cc(C)[nH]c(=O)n2)cc1	Shiga toxin inh 26 (no result: Marburg entry inh, LASV entry inh)
CC(=S)c1c(C)cc2cc(C)ccn12	Marburg entry inh inconclusive, LASV entry inh inconclusive
